Publication PMC4552634, “A New Set of Chemical Starting Points with Plasmodium falciparum Transmission-Blocking Potential for Antimalarial Drug Discovery” (PLoS ONE, 2015)
About 3,200 (25%) of roughly 13,000 compounds showed an effect of 50% or more. Some of the results follow.

Each compound was assayed on P. falciparum stage V gametocytes. Conditions: 48 h, 5 µM; inhibitor.
Design: BacTiter-Glo ATP luminescence viability of purified stage V gametocytes in 384-well plates, per cent inhibition versus DMSO

| SMILES | % Inhibition [%] |
| --- | --- |
| COc1ccc(F)cc1-c1cccc(CNC2CCN(CC3Cn4c(=O)ccc5ccc(F)c3c54)CC2)c1 (stereo not drawn) [TCMDC-134406] | -45.9 |
| COc1ccc(OC)c2c1CCN(CCN1CCC(C(=O)Nc3ccc(C(=O)Nc4ccc(Cl)cc4)cc3)CC1)C2 [TCMDC-138820] | 2.402 |
| COc1ccc(NC(C)C(=O)Nc2ccc(Br)cc2)cc1S(=O)(=O)N1CCCCC1 (stereo not drawn) [TCMDC-125032] | -25.53 |
| NCCCNc1nccc(N2CCc3ncnc(Nc4ccc(OCc5cccc(F)c5)c(Cl)c4)c3C2)n1 [TCMDC-135456] | 85.39 |
| NOCCCOc1ccccc1 [TCMDC-123474] | -11.28 |
| O=C(Nc1ccccc1)Nc1ccc(-n2ccc(C(F)(F)F)n2)cc1 [TCMDC-123480] | -19.16 |
| Cc1cc(NC(=O)NCCN2CCC(NS(=O)(=O)c3ccccc3Cl)C2)c2ccccc2n1 (stereo not drawn) [TCMDC-136142] | -23.32 |
| COc1ccc(-c2cccc(NC(=O)c3cccc(Cl)c3)c2)cc1CNC(C)C [TCMDC-133340] | -37.98 |
| CCOC(=O)c1nc2ccc(SC3CCCCC3)cn2c1Br [TCMDC-138030] | 0.4377 |
| CN(Cc1cccc(C#N)c1)C1CCN(c2cc(NC(=O)c3cccc(F)c3)ccn2)CC1 [TCMDC-134972] | 21.14 |
| COc1cc(O)c2c(=O)c(OC)c(-c3cccc(Cl)c3OC3O[C@H](CO)[C@@H](O)[C@H](O)[C@H]3O)oc2c1OC (stereo partly drawn) [TCMDC-131699] | 3.846 |
| CC(CN1CCN(C)CC1)C(=O)Nc1ccc(-c2ccc(-c3nc4ccccc4[nH]3)s2)cc1 (stereo not drawn) [TCMDC-137140] | 86.65 |
| CCOC(=O)NCCSC(C)(C)[C@H](NC(=O)[C@H](Cc1cc2ccccc2s1)[C@H](CC)N(O)C=O)C(=O)Nc1nccs1 [TCMDC-137792] | 7.703 |
| O=C(NCCN1CCC(c2ccncc2)CC1)c1ccc(Nc2nccc(Nc3ccc(Oc4ccccc4)cc3)n2)cc1 [TCMDC-138610] | -43.68 |
| N#Cc1ccc2c(c1)CN(CCC1CCC(NC(=O)c3cc4ccccc4cc3N)CC1)CC2 (stereo not drawn) [TCMDC-139164] | 18.76 |
| c1ccc2[nH]c(CN(Cc3nc4ccccc4[nH]3)Cc3nc4ccccc4[nH]3)nc2c1 [TCMDC-124132] | -49.22 |
| CN1CCCN(Cc2cccc(-c3cccc(NC(=O)c4cccc(Cl)c4)c3)c2)CC1 [TCMDC-132657] | -0.3892 |
| CCc1cc(Cc2cnc(N)nc2N)cc(CC)c1OC [TCMDC-137697] | -15.83 |
| COc1ccc2nccc(N3CCN(CCNCc4ccc5c(n4)NC(=O)CO5)CC3)c2n1 [TCMDC-141968] | 1.504 |
| CCNc1cc(C(=O)N[C@@H](Cc2cccc(Cl)c2)[C@H](O)CNC(C)CCCC(C)C)cc(N2CCCCS2(=O)=O)c1 (stereo partly drawn) [TCMDC-135225] | 15.74 |
| Cc1cccc2c3c([nH]c12)C1(CCN(CCc2ccccc2)CC1)NC(C(=O)NCc1ccccc1)C3 (stereo not drawn) [TCMDC-141245] | -39.36 |
| COc1ccc(-c2nc(NC(=O)CS(=O)(=O)c3ccc(F)cc3)sc2C)cc1 [TCMDC-123523] | 53.6 |
| COc1cccc(C(=O)Nc2nonc2-c2ccc(OC)c(OC)c2)c1 [TCMDC-125403] | 43.85 |
| Cc1ccc(NC(=O)c2cccc(CN3CCCN(Cc4cccc(O)c4)CC3)c2)cc1C [TCMDC-135979] | 91.29 |
| Cn1ccc(-c2cccc(Nc3ccnc4cc(-c5nccs5)ccc34)c2)n1 [TCMDC-138336] | 105.5 |
| Oc1ccccc1CNC1CCCCC1NCc1ccccc1O (stereo not drawn) [TCMDC-138468] | 62.18 |

| SMILES | % Inhibition [%] |
| --- | --- |
| O=C(Nc1ccc(-c2cccc(-c3nc4ccc(F)cc4[nH]3)c2)cc1)Nc1ccsc1 [TCMDC-133218] | -7.279 |
| COc1ccc(Nc2nccc(-c3ccc4ccnc(NCCCCN)c4c3)n2)cc1 [TCMDC-136642] | 94.8 |
| CC1CN(Cc2csc(Nc3ccccc3)n2)CC(C)O1 (stereo not drawn) [TCMDC-125078] | 46.05 |
| NC(=NCc1ccc(O)cc1)Nc1nc(-c2ccc(OCCCn3ccnc3)cc2)cs1 [TCMDC-138936] | -10.17 |
| Fc1cccc(COc2ccc(Nc3ncnc4ccc(C#C[C@H]5CCCN5)cc34)cc2Cl)c1 [TCMDC-135437] | -6.979 |
| C=CCN(c1ccc(OC)cc1)S(=O)(=O)c1ccc(Cl)c(C(=O)Nc2cccc(C#N)c2)c1 [TCMDC-123716] | -20.14 |
| Nc1nc(N)c2c3c(cnc2n1)CCCC3 [TCMDC-137925] | 38.2 |
| Nc1ccc(-c2ccc3ccnc(N)c3c2)cc1 [TCMDC-136763] | -16.03 |
| Cc1nc(/N=C(\N)NC(=O)NC2CCCCC2)nc2ccccc12 [TCMDC-123808] | 133.5 |
| C=C[C@H]1CN(CCCCCCC)CC[C@H]1CC(=O)Nc1cnnc2ccc(OC)cc12 [TCMDC-139791] | 45.94 |
| O=c1cc(NCCCNCc2ccc(Cl)c(Cl)c2)[nH]c2cc(F)cc(F)c12 [TCMDC-139408] | -8.545 |
| CCCNc1nc(NCc2c(C)cccc2C)nc(NC(C)(C)C)n1 [TCMDC-133383] | 61.71 |
| CN1CCN(CCCN(Cc2cccc(-c3ccc(CNCc4ccc5c(c4)OCO5)cc3)c2)C(=O)CCC2CCCC2)CC1 [TCMDC-140557] | 65.31 |
| COc1cc(C(=O)Nc2cccc(-c3nc4ccccc4[nH]3)c2)cc(OC)c1OC [TCMDC-125848] | -4.164 |
| CC(C)(C)CC(C)(C)c1ccc(O)c(CNC2CCCCC2)c1 [TCMDC-137604] | 41.75 |
| Cc1ccc(NC(=O)c2cc([N+](=O)[O-])ccc2NCc2cccnc2)cc1Cl [TCMDC-124571] | 7.674 |
| CC1CN(c2cnn(Cc3cccc(NC(=O)Nc4cccc(C(F)(F)F)c4)c3)c(=O)c2Cl)CC(C)N1 (stereo not drawn) [TCMDC-141933] | -18.84 |
| Cc1cccc2nc(-c3ccc(-c4ccc(CNCc5cnn(-c6ccccc6)n5)cc4)cc3)[nH]c12.O=C(O)C(F)(F)F [TCMDC-132974] | 25.92 |
| Cc1cc(C)cc(CC(=O)N2CCC(n3c(C)nc4ccc(C)cc43)CC2)c1 [TCMDC-124789] | 80.51 |
| Cc1c(CCc2cccc(F)c2F)[nH]c2ccccc2c1=O [TCMDC-141293] | 23.35 |
| O=C(NCCCCN1CCN(CC=Cc2ccccc2)CC1)c1ccc(NC(=O)c2cc(Cl)cc(Cl)c2)cc1 [TCMDC-138216] | -21.85 |
| COc1cc2nc(N[C@@H](CO)c3ccccc3)nc(NCc3ccccc3)c2cc1OC [TCMDC-132024] | 6.921 |
| CNC(=O)NC1=NC(C)(C)N(OCc2ccc(Cl)c(Cl)c2)C(NC(=O)NC)=N1 [TCMDC-131694] | 10.36 |
| Cc1cccc2nc(-c3ccc(-c4ccc(CNCCCNS(C)(=O)=O)cc4)s3)[nH]c12.O=C(O)C(F)(F)F [TCMDC-133085] | 13.51 |
| COc1cccc(CCNCCCCCCNCCc2ccc(Cl)cc2)c1 [TCMDC-131284] | 113.2 |
